Experimental data from PubChem BioAssay (NCATS).
Where “and” joins values, the source holds several entries; their conditions need not be identical. Identical values can stand only once. Inconclusive results are not listed. Calls of active or inactive are those of the source. Unless noted, the call rests on the fitted dose curve; in most records, active means well fitted curve in the direction sought with a large enough effect; inconclusive means small, poorly fitted or top-dose-only effect, or another doubt; inactive means no such curve, though single readings can be large; an effect the other way counts as inactive or inconclusive.

Tests used:
[1] = NCATS anti-infectives library activity on HEK293 viability as a counter-qHTS vs the C. elegans viability qHTS (AID 1745854); further: potency means the concentration at half of the fitted maximal effect
In short: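 CellTiter-Glo luminescence, read on a CCD imager, scored viability of HEK293 cells after 24 hr compound exposure at 37C. Library tested in several concentrations, 1:5 steps, up to 41.7 uM; digitonin served as control.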

[2] = biological target: Glutathione peroxidase 1 (Homo sapiens) (UniProt P07203); experiment: Primary qHTS Assay for Inhibitors of Recombinant Selenoprotein Glutathione Peroxidase 1 (GPX1) (AID 1845191); further: nearly all actives have a fitted effect of over 65% in size; further: potency means the concentration at half of the fitted maximal effect
Glutathione peroxidase 1 (Homo sapiens), sequence (P07203 whole entry, looked up): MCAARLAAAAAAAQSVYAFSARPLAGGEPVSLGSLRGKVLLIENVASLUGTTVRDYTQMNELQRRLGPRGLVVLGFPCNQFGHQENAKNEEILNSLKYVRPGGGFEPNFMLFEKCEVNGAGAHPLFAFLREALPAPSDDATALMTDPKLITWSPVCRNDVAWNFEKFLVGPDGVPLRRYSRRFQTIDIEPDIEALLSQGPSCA
In short: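 GPX1 10 nM, GR 100 nM, GSH 1 mM, NADPH 0.5 mM, CHP 0.5 mM (final). 30-min cpd preincubation, RT. Ex340/Em450 read t=0, t=15 min.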

[3] = biological target: Phospholipid hydroperoxide glutathione peroxidase GPX4 (Homo sapiens) (UniProt P36969); experiment: Primary qHTS Assay for Inhibitors of Recombinant Selenoprotein Glutathione Peroxidase 4 (GPX4) (AID 1845192); further: nearly all actives have a fitted effect of over 65% in size; further: potency means the concentration at half of the fitted maximal effect; on activity change, negative = inhibition: on the % scale 0 is the no-effect control and ±100 the full control effect
Phospholipid hydroperoxide glutathione peroxidase GPX4 (Homo sapiens), sequence (P36969 whole entry, looked up): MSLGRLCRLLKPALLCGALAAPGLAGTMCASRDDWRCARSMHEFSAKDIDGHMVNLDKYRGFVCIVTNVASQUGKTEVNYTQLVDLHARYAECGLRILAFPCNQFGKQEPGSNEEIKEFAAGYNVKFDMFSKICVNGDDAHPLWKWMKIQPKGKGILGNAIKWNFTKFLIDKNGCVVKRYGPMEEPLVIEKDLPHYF
In short: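 qHTS, GR-coupled: GPX4 200 nM + cpd 30 min RT → GSH 1 mM, NADPH 0.5 mM, GR 100 nM → CHP 0.5 mM start; fluor 340/450 at t0 and t15 min; no-enzyme wells as control.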

[4] = Quantitative High-Throughput drug screen in 47 multiple myeloma cell lines against the NCATS MIPE library collection: FR4_PLB cell viability assay (AID 1918924; further: nearly all actives have a fitted effect of over 35% in size; further: potency means the concentration at half of the fitted maximal effect)
In short: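 Relative luminescence from CellTiter-Glo served as the viability signal, referenced to DMSO-treated (100%) and cell-free medium (0%) controls. Treatment lasted 48 hours at 37C with 500 cells per well.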

[5] = Quantitative High-Throughput drug screen in 47 multiple myeloma cell lines against the NCATS MIPE library collection: Delta47_JCRB cell viability assay (AID 1918925; further: nearly all actives have a fitted effect of over 45% in size; further: potency means the concentration at half of the fitted maximal effect)
In short: (§1)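 CellTiter-Glo luminescence (ATP) after 48 h compound exposure, 37C/5% CO2; 500 cells/well; MIPE 4.0 approved/investigational drugs pinned in; DMSO = 100%, media only = 0% viability.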

[6] = Quantitative High-Throughput drug screen in 47 multiple myeloma cell lines against the NCATS MIPE library collection: AMO1_DSMZ cell viability assay (AID 1918927; further: nearly all actives have a fitted effect of over 30% in size; further: potency means the concentration at half of the fitted maximal effect)
In short: as §1

[7] = biological target: Metallo-beta-lactamase type 2 (Klebsiella pneumoniae) (UniProt C7C422); experiment: qHTS to identify inhibitors of the New Delhi Metallo-beta-lactamase (NDM): assay validation screen against the NCATS LOPAC Collection (AID 1794843);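 further: nitrocefin turnover by NDM-1 measured as 485 nm absorbance at plateau; on the % scale 0 is the no-effect control and ±100 the full control effect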
Metallo-beta-lactamase type 2 (Klebsiella pneumoniae), sequence (C7C422 whole entry, looked up): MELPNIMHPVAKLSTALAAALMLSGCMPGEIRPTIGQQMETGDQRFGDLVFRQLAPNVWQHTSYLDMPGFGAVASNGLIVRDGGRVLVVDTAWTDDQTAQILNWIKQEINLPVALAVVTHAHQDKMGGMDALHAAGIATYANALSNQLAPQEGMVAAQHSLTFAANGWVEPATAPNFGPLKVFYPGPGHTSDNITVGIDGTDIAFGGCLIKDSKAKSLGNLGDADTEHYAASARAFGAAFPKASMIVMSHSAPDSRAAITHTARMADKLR
In short: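 Enzyme 2 nM final, 50 mM HEPES pH 7.0, 1 uM ZnSO4, 0.01% Tween20; cpds in DMSO, preincub w/ enzyme; + nitrocefin (50 uM stock); A485 at plateau; no-enzyme column as blank.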

[8] = Quantitative High-Throughput drug screen in 47 multiple myeloma cell lines against the NCATS MIPE library collection: EJM_DSMZ cell viability assay (AID 1918926; further: nearly all actives have a fitted effect of over 30% in size; further: potency means the concentration at half of the fitted maximal effect)
In short: as §1

[9] = Viability counterscreen for antagonist of constitutive androstane receptor (CAR) against the NCATS DSHEA and TCM libraries (AID 1794837);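 further: compound exposure lasted 24 h before viability reading; 0% is about no effect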
In short: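 Fluorescence from CellTiter-Fluor reports live-cell protease activity in HepG2-CYP2B6-hCAR cells treated for 24 h with substances alongside 48 uM CITCO.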

[10] = Viability counterscreen for agonist of constitutive androstane receptor (CAR) against the NCATS DSHEA and TCM libraries (AID 1794838);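 further: HepG2 cells with CYP2B6 reporter and hCAR plus 0.75 µM PK11195 antagonist; cells exposed to compound for 24 h; 0% is about no effect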
In short: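 In agonist mode, PK11195 is added at 0.75 uM final to HepG2-CYP2B6-hCAR cells dosed with test substances. Cultures incubate 24 h at 37C before a protease-based fluorogenic viability readout.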

[11] = HepG2 viability counterscreen (readout 2: ATP content) against the NCATS DSHEA and TCM libraries (AID 1794840);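 further: HepG2 cells exposed to substances for about 24 h; 0% is about no effect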
In short: (§2)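 Cytotoxicity was assessed in HepG2 cells plated at 1,000 cells/well and exposed for about 24 hours to a concentration series. Protease activity and ATP content were measured sequentially in each well.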

[12] = HepG2 viability counterscreen (readout 1: protease activity) against the NCATS DSHEA and TCM libraries (AID 1794841);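 further: cells exposed to compounds for about 24 h before the protease read; 0% is about no effect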
In short: as §2

[13] = biological target: Nicotinamide N-methyltransferase (Homo sapiens) (UniProt P40261); experiment: Confirmatory Screen for Target Class Profiling of Small Molecule Inhibitors of Methyltransferases (AID 1745852); details: MTase-Glo luminescence, SAH detection, recombinant enzyme; measured here: NNMT max response; stronger effect = lower value
Nicotinamide N-methyltransferase (Homo sapiens), sequence (P40261 whole entry, looked up): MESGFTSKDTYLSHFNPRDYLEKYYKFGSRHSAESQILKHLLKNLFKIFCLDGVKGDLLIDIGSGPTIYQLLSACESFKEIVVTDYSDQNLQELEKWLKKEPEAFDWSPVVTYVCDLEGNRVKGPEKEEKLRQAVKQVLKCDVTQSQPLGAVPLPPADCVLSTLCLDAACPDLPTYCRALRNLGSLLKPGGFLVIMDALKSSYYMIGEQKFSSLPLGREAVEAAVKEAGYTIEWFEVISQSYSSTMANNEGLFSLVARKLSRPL

[14] = biological target: Phenylethanolamine N-methyltransferase (Homo sapiens) (UniProt P11086); experiment: as above; details: MTase-Glo luminescence, SAH detection, recombinant enzyme; measured here: PNMT max response; stronger effect = lower value
Phenylethanolamine N-methyltransferase (Homo sapiens), sequence (P11086 whole entry, looked up): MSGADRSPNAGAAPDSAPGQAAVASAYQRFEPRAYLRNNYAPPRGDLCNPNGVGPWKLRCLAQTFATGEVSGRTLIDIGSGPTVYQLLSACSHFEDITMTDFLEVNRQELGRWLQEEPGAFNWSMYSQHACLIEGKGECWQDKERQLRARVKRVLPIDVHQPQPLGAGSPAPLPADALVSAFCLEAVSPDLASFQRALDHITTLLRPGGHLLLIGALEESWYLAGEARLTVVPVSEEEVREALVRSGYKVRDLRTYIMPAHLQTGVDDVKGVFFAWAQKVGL

[15] = biological target: Luciferin 4-monooxygenase (Photinus pyralis) (UniProt P08659); experiment: Primary firefly luciferase (FLuc) qHTS assay for identification of artifact compounds. (AID 1845220); details: outcome: dose series up to 54.1 µM; further: nearly all actives have a fitted effect of over 60% in size;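 on activity change, negative = inhibition: plate controls were DMSO vehicle for no effect and no enzyme for full effect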
In short: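 qHTS, 15 min compound preincubation with substrate (10 uM luciferin, 10 uM ATP) at RT, then 10 nM FLuc; 5 min; luminescence; % inhibition vs no-enzyme/DMSO controls, 4-parameter Hill fit.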

[16] = Primary fluorescence-based thiol-reactive (MSTI) qHTS assay for identification of artifact compounds. (AID 1845221); further: nearly all actives have a fitted effect of over 65% in size; further: potency means the concentration at half of the fitted maximal effect
In short: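 A multi-concentration qHTS design tested compounds against 4 uM MSTI, pH 7.4 phosphate-buffered saline. Plates were protected from light for 1 h at room temperature before imaging fluorescence.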

[17] = test system: Nanoluciferase (engineered Oplophorus gracilirostris luciferase); experiment: Primary Nanoluciferase (NLuc) qHTS assay for identification of artifact compounds. (AID 1845222)
In short: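 Luminescence read-out of secreted NLuc in S16 cell conditioned medium (1:55); compounds tested with 15 min RT preincubation, then Nano-Glo substrate 1:100, 5 min. % inhibition vs no-enzyme and DMSO controls, 4-parameter Hill fit.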

[18] = NCATS anti-infectives library activity on the primary C. elegans qHTS viability assay (AID 1745855; calls by dose curve); details: C. elegans worm area imaging, day 7; at 41.8 µM (top of the series)
In short: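 Titration-based screen in worms: eggs hatched overnight in M9, L1 larvae fed TOP10 capsules in S medium with compound, incubated 21 °C for 7 days; fluorescent objects gated by size and intensity at days 0, 3 and 7.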

[19] = Primary redox qHTS assay for identification of artifact compounds. (AID 1845223)
In short: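 Redox-cycling detection via DTT (250 uM final) oxidation coupled to Amplex Red (25 uM)/HRP (250 mU/mL) in HBSS. 15 min preincubation plus 30 min after DTT, room temperature. Ex/Em 525/598 nm; 4-parameter Hill fit against DMSO and 10 uM DA3003.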

CCN[C@H]1C[C@H](C)S(=O)(=O)c2sc(S(N)(=O)=O)cc21
inactive: Potency [1] | Potency [2] | Potency [3] | Potency [4] | Potency [5] | Potency [6]

CCN(CC)CC#CCOC(=O)C(O)(c1ccccc1)C1CCCCC1 (stereo unspecified)
inactive: outcome [7] | Potency [2] | Potency [3] | Potency [4] | Potency [5] | Potency [8]

COc1ccc2cc3[n+](cc2c1OC)CCc1cc2c(cc1-3)OCO2
active: Potency [4] 14.8 µM | Potency [5] 5.26 µM
inactive: outcome [9] | outcome [10] | outcome [11] | outcome [12] | Potency [2] | Potency [3]

CC(C)Cn1cnc2c(N)nc3ccccc3c21
inactive: Potency [1] | Potency [2] | Potency [3] | Potency [4]
active: Potency [8] 5.26 µM | Potency [6] 4.18 µM

Cc1oc(=O)oc1CN1CCN(c2cc3c(cc2F)c(=O)c(C(=O)O)c2n3C(C)S2)CC1 (stereo unspecified)
inactive: Potency [1] | Potency [2] | Potency [3] | Potency [5] | Potency [6]

Cc1ccc(S(=O)(=O)N[C@@H](Cc2ccccc2)C(=O)CCl)cc1
active: Potency [4] 20.9 µM | Potency [5] 5.26 µM | Potency [8] 16.6 µM | Potency [6] 13.2 µM
inactive: outcome [7] | Potency [2] | Potency [3]

COc1cc2c(Nc3ccc(Br)cc3F)ncnc2cc1OCC1CCN(C)CC1
-14.2%: activity [13]
active: Potency [8] 23.5 µM
-14.3%: activity [14]
inactive: Potency [3] | outcome [15] | Potency [16] | outcome [17]

CC(C)(C)C(=O)OCOP(=O)(COCCn1cnc2c(N)ncnc21)OCOC(=O)C(C)(C)C
active: Potency [4] 6.62 µM | Potency [5] 0.0833 µM | Potency [8] 0.935 µM | Potency [6] 0.105 µM
inactive: outcome [18] | Potency [3]

O=P(O)(O)C(O)(Cc1cccnc1)P(=O)(O)O
inactive: Potency [1] | Potency [2] | Potency [3] | activity change, negative = inhibition [15] -16.9% [at 6.45 µM] | outcome [15] | Potency [16] | outcome [17] | Potency [19] | Potency [4] | Potency [5] | Potency [8] | Potency [6]

COc1ccccc1OCC(O)COC(N)=O (stereo unspecified)
inactive: Potency [1] | outcome [18] | Potency [2] | Potency [3] | Potency [4] | Potency [5] | Potency [8] | Potency [6]

Cc1nnc(C(=O)NC(C)(C)c2nc(C(=O)NCc3ccc(F)cc3)c(O)c(=O)n2C)o1
inactive: Potency [1] | Potency [2] | Potency [3] | outcome [15] | outcome [17] | Potency [19] | Potency [4] | Potency [5] | Potency [8]
active: Potency [6] 0.0042 µM

Nc1nc(=S)c2[nH]cnc2[nH]1
active: Potency [1] 3.55 µM | Potency [4] 1.66 µM | Potency [5] 2.96 µM
inactive: Potency [2] | Potency [3]

OCc1ccc(-c2nn(Cc3ccccc3)c3ccccc23)o1
active: Potency [5] 20.9 µM
inactive: outcome [7] | Potency [3] | Potency [4] | Potency [8]

C1CCC(C(CC2CCCCN2)C2CCCCC2)CC1 (stereo unspecified)
inactive: Potency [2] | Potency [3]
active: Potency [1] 15.8 µM | Potency [4] 11.8 µM | Potency [5] 13.2 µM | Potency [8] 26.4 µM | Potency [6] 18.7 µM

Cc1cc(NS(=O)(=O)c2ccc(N)cc2)no1
inactive: Potency [2] | Potency [3] | Potency [4] | Potency [5] | Potency [8] | Potency [6]

Cc1noc(NS(=O)(=O)c2ccc(N)cc2)c1C
inactive: Potency [2] | Potency [3] | Potency [4] | Potency [5] | Potency [8] | Potency [6]

CC[C@H](C)C(=O)O[C@H]1C[C@@H](C)C=C2C=C[C@H](C)[C@H](CC[C@@H]3C[C@@H](O)CC(=O)O3)[C@H]21
active: Potency [4] 11.8 µM
inactive: Potency [2] | Potency [3] | outcome [15] | Potency [16] | outcome [17] | Potency [19] | Potency [8] | Potency [6]

NC(=O)c1ccc2[nH]ccc2c1
inactive: outcome [7] | Potency [3] | Potency [5]

CNC1CCCN(c2c(F)cc3c(=O)c(C(=O)O)cn(C4CC4)c3c2OC)C1 (stereo unspecified)
inactive: Potency [2] | Potency [3] | Potency [4]

O=C(O)CCn1c2c(c3ccccc31)C[C@H](NS(=O)(=O)c1ccc(F)cc1)CC2
inactive: Potency [2] | Potency [3] | outcome [15] | outcome [17]
active: Potency [16] 1.68 µM

C[C@@H](NCCCc1cccc(C(F)(F)F)c1)c1cccc2ccccc12
inactive: Potency [2] | Potency [3] | Potency [4] | Potency [5] | Potency [8]

CCC(C)(C)c1ccc(CC(C)CN2C[C@@H](C)O[C@@H](C)C2)cc1 (stereo partly specified)
inactive: Potency [2] | Potency [3]

CCc1c2c(nc3ccc(OC(=O)N4CCC(N5CCCCC5)CC4)cc13)-c1cc3c(c(=O)n1C2)COC(=O)[C@]3(O)CC
active: Potency [2] 20.2 µM and 2.05 µM | Potency [3] 12.6 µM | Potency [4] 0.935 µM | Potency [5] 1.32 µM | Potency [8] 4.69 µM | Potency [6] 1.32 µM

O=C(NCC1CN(c2ccc(N3CCOCC3=O)cc2)C(=O)O1)c1ccc(Cl)s1 (stereo unspecified)
inactive: Potency [2] | Potency [3] | outcome [15] | Potency [16] | outcome [17] | Potency [19] | Potency [8]

Nc1nc(N)nc(-c2cc(Cl)ccc2Cl)n1
inactive: Potency [2] | Potency [3] | Potency [4] | Potency [5] | Potency [8]

CN1CCN(c2c(F)cc3c(=O)c(C(=O)O)cn4c3c2OCN4C)CC1
inactive: Potency [2] | Potency [3] | Potency [4] | Potency [5] | Potency [8] | Potency [6]
